From PubChem BioAssay (EPA / NIEHS) come the findings set out here.

Activity calls are given as the source filed them. Rule for the calls: active = hit-call score of the fitted dose curve at least 0.9, where 1 is the maximum; inactive = score below 0.9.

What is called AC50 is the midpoint of the concentration-response curve, whichever way the signal moves.

Read-out in the experiment: catalase (CAT), CAT (gene 847)
As to the kind of experiment: LTEA_HepaRG_CAT: Life Technologies and Expression Analysis (LTEA) Assay for catalase (CAT) using HepaRG (AID 2283452).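 For AC50: TaqMan qRT-PCR signal normalized to ACTB GAPDH and POLR2A housekeeping genes.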 The following applies: mRNA level, 48 h; actives raise or lower the signal. The protocol: LTEA_HepaRG is a cell based, multiplexed-readout assay that uses HepaRG, a human liver cell line, with measurements taken at 48 hours after chemical dosing on a 96-well plate.LTEA_HepaRG_CAT is one of 102 assay component(s) measured in the LTEA HepaRG cell culture assay. It is a marker of Oxidative Stress.Data from the assay component LTEA_HepaRG_CAT was analyzed into 1 endpoint. This assay endpoint, LTEA_HepaRG_CAT, was analyzed with bidirectional fitting relative to DMSO as the negative control and baseline of activity. Using a type of inducible reporter, measures of mRNA induction for gain or loss-of-signal activity can be used to understand regulation of transcription factor activity. To generalize the intended target to other relatable targets, this assay endpoint is annotated to the catalase intended target family, where the subfamily is oxidative stress.
A total of 1060 chemcials from the ToxCast library were tested in eight-point concentration-response experiments. Cell culture and cytotoxicity assays were conducted at Thermo Fisher Scientific's Custom Services facility (Madison, WI). A single lot of human HepaRG cells (Thermo Fisher Scientific, Frederick, MD) was used for the cell culture experiments. 96-well format collagen type I coated plates of human HepaRG cells were prepared using established methods. Briefly, cryopreserved HepaRG cells were thawed, plated at a density of approximately 100,000 cells/well in HepaRG Thaw, Plate, and General Purpose media (HPRG770, Thermo Fisher Scientific), and incubated for 48 hours. 0.5% DMSO was selected as vehicle control to balance the requisite need of DMSO in HepaRG cultures to maintain differentiation (for example, baseline metabolism, proportions of hepatocytes vs. cholangiocytes), while enabling further hepatic receptor pathway activation (for example, PXR and CAR) in response to chemical exposure. 48 hours after plating, the culture medium was replaced with HepaRG Serum-Free Incudtion Media. Cells were exposed to each test chemical in duplicate and maintained in CO2 incubators for another 48 hours. Chemical plates were thawed to room temperature and 200x concentrations of treatment groups were prepared. 8-point conentration-reponse curves were made with the highest exposure at 100 uM, followed by half-log dilutions, all in 0.5% DMSO. Each test plate contained variouse controls, induction positive controls (1mM phenobarbital), cytotoxicity positive controls ([…] aflatoxin B1), vehicle controls (0.5% DMSO), and total lysis controls (0.5% DMSO). Cell morphology images were taken using an Essen IncuCyte FLR automated microscope, with six 96-well plates imaged in about 24 minutes. Images were captured and exported and JPEG files. Spent culture media was transfered to black-well plates for the LDH assay, and remaining media was sorted at -80 C for later use. Cells were treated with RLT buffer and frozen until shipped for gene expression analysis. Total RNA was isolated from the cell suspension in 75 uL of Buffer RLT (Qiagen, Germantown, MD 20874) by Quintiles/Expression Analysis (Durham, NC) using a custom isolation procedure. Total RNA from each plate well was transferred to a preamplification plate. Fluidigm's 96.96 Dynamic ArrayTM (Fluidigm, Amsterdam, the Netherlands) technology was used for gene expression analyses by quantitative reverse transcription polymerase chain reaction (qRT-PCR, performed by Quintiles/Expression Analysis, Durham, NC)89. Standard TaqManTM Assays (Applied Biosystems/ThermoFisher Scientific, Foster City, CA) were used to assess the expression of 93 genes selected based on their selectivity and sensitivity to important hepatic receptors known to be modulated by environmental chemicals; importance in human hepatocyte functionality; and hepatotoxicity. […]
Take `Oc1ccccc1O`: the compound was called inactive.
Take `CC(=O)OC1CC(C)OC(C)O1` (stereo not given): the compound was called inactive.
Regarding `COc1ccc(C(=O)Nc2nc3ccccc3c(NCc3ccccc3)c2C#N)cc1`, the AC50 is 18.7 µM (active).
Take `Cc1cn([C@H]2C=C[C@@H](CO)O2)c(=O)[nH]c1=O`: the outcome was inactive.
The same measure, in the same setting: the entry for `CCCCCCCC(=O)OC` is “inactive”; for `C=CCCCCCCCCCCCC` it is “inactive”; for `O=C(NS(=O)(=O)/C=C/c1cccs1)c1ccc(F)cc1Br` it is “inactive”.
On to `CC1(C)C(=O)NC(=O)N1CO`, for which the result was inactive.
Still for that read-out and setting: the entry for `CSc1ccc(Oc2ccc(S(N)(=O)=O)cc2CN(C)C)cc1C` is “inactive”; for `O=[Si]=O` it is “inactive”; for `NC=O` it is “inactive”.
On the same count and under the same terms, the entry for `O=C1CCCCC1` is “inactive”.
As for `CCc1nc(N)nc(N)c1-c1ccc(Cl)cc1`, the AC50 was 30.6 µM (active).
With `C/C=C/c1ccc(OC)cc1`, the compound was called inactive.
For the compound `CN(C)CCCN1c2ccccc2Sc2ccc(Cl)cc21`, the concentration at half-maximal activity (AC50) is 50 µM (active).
Take `O=C1c2c(O)cccc2Cc2cccc(O)c21`: the compound was called inactive.
In the case of `COC(=O)[C@H]1[C@H]2C[C@@H]3c4[nH]c5cc(OC)ccc5c4CCN3C[C@H]2C[C@@H](OC(=O)c2cc(OC)c(OC)c(OC)c2)[C@@H]1OC`, the AC50 is 42.2 µM (active).
Consider `CCOCCOCCO`, for which the outcome was inactive.
In the case of `CCC(C)N(C)C(=O)c1cc2ccccc2c(-c2ccccc2Cl)n1` (stereo not given), the result was inactive.
Still for that read-out and setting: the entry for `S=c1[nH]c2ccccc2s1` is “inactive”.
As to `Nc1nc(=S)c2[nH]cnc2[nH]1`, the AC50 was 7.04 µM (active).
`Cc1c(C)c2c(c(C)c1O)CCC(C)(COc1ccc(CC3SC(=O)NC3=O)cc1)O2` (stereo not given): the AC50 is 50 µM (active).
Consider `C=CCc1ccc(OC)c(OC)c1`, for which the compound was called inactive.
On the same count and under the same terms, the entry for `CC(C)c1cccc(C(C)C)c1` is “inactive”.
Consider `Cn1cnc2c1c(=O)[nH]c(=O)n2C`, for which the compound was classed as inactive.
The same measure, in the same setting: the entry for `CS(=O)(=O)c1ccc([C@@H](C[C@H]2CCC(=O)C2)C(=O)Nc2cnccn2)cc1Cl` is “inactive”; for `O=C(O)c1[nH]n(-c2ccc(S(=O)(=O)O)cc2)c(=O)c1N=Nc1ccc(S(=O)(=O)O)cc1` it is “inactive”; for `O=C(O)CC(O)(CC(=O)O)C(=O)O` it is “inactive”.
For `O=C1OC(c2ccc(O)cc2)(c2ccc(O)cc2)c2ccccc21`, the AC50 is 69.2 µM (active).
Turning to `Nc1nc(Cl)nc2c1ncn2[C@H]1C[C@H](O)[C@@H](CO)O1`, the AC50 was 0.887 µM (active).
For the compound `COC(=O)CCCC(=O)OC`, the result was inactive.
For the compound `CCCCC(CC)COC(=O)CCCCCCCC(=O)OCC(CC)CCCC` (stereo not given), the result was inactive.
Same read-out and setting: the entry for `CCCCCCC(C=O)=Cc1ccccc1` is “inactive”; for `CC(C)OC(=O)C(C)(C)Oc1ccc(C(=O)c2ccc(Cl)cc2)cc1` it is “inactive”.
As to `COc1ccc(OC(F)(F)F)cc1CN[C@H]1CCCN[C@H]1c1ccccc1`, the AC50 was 71.6 µM (active).
Turning to `OCC(CO)n1cnc(-c2ccc(F)cc2)c1-c1ccnc(Oc2ccccc2)n1`, the compound was classed as inactive.
Consider `CCCCC(CC)COP(=O)(OCC(CC)CCCC)OCC(CC)CCCC` (stereo not given), for which the compound was called inactive.
Still for that read-out and setting: the entry for `CC(=O)OCC(COC(C)=O)OC(C)=O` is “inactive”; for `O=NO` it is “inactive”.
As to `CC(=O)O`, the result was inactive.
